Bioassay records as filed in PubChem BioAssay.
D2 ag-1: D2 dopamine receptor (human) agonism; activation, % at 2 µM; hit rate 0.53% among 340,000; AID 485358; HEK293 T-REx D2 cells, calcium flux agonist mode; P14416;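 active = activation over 3 SD above normal in the single-dose calcium agonist read, cut at about 30% in these data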
Target sequence (P14416 whole entry, looked up): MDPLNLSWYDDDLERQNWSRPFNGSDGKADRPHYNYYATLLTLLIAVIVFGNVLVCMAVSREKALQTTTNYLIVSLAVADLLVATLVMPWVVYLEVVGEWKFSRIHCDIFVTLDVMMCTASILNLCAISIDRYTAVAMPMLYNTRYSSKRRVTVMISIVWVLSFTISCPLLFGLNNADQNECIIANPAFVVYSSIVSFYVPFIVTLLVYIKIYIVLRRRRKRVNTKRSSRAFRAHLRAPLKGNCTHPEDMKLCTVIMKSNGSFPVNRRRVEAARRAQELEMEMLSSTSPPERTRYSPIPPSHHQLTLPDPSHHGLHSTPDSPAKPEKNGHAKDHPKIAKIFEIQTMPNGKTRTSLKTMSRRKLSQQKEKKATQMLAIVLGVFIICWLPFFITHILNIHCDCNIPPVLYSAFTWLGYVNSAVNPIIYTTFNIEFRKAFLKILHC
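Calcium-flux readout, 1 cycle/sec over 180 s following compound pin transfer, in inducible HEK293 Trex D2 cells (force-coupled); dopamine controls included. Positive calcium responses during this window marked compounds as potential agonists.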
D2 antag: antagonists of human D2 dopamine receptor; HEK293 TREx D2 cells, calcium flux, dopamine EC80; hit rate 2% among 340,000; inhibition, % at 10 µM; in the data active = inhibition above about 30%; inactive = below that, where a call was filed
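Cells plated overnight at 30 C with tetracycline; no-wash calcium dye, 30–90 min RT; 10 s baseline; compound pinned; 180 s read; EC80 dopamine added; another 180 s read.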
D2 PAM-1: potentiates the human D2 dopamine receptor allosterically. P14416. DiscoveRx D2 beta-arrestin cells, luminescence, 90 min; 100% = 57 uM dopamine signal. potentiation, % (no concentration beside the values). hit rate 0.23% among 360,000. AID 624464; in the data active = potentiation above about 50%; inconclusive = mostly about 30% to 49%
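D2 cells co-treated with compound plus 50 nM dopamine (EC20) for 90 min at 37 deg C to detect potentiation. Beta-arrestin recruitment was read as enzyme-fragment luminescence after 1 h at ambient temperature. Full response was set by 57 uM dopamine.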
D2 ag-2: agonists of human D2 dopamine receptor (beta-arrestin) | DiscoveRx PathHunter D2 beta-arrestin, luminescence, 90 min; 100% = 57 uM dopamine signal | P14416 | hit rate 0.084% among 360,000 | AID 624465 | activation, % (concentration not given with the values); in the data active = activation above about 40%; inconclusive = between about 15% and that limit
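Agonist mode: compounds alone added to overnight-plated D2 PathHunter cells for 90 min at 37 C, with 57 uM final dopamine (EC100) defining full response. Beta-arrestin recruitment detected by chemiluminescent reagent, read after 1 h at ambient temperature.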
D2 PAM-2: positive allosteric modulators of human D2 dopamine receptor; HEK293 T-REx D2, calcium flux, EC20 dopamine potentiation; AID 485347; P14416; potentiation, % at 10 µM; hit rate 0.34% among 340,000;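 active = potentiation over 3 SD above the plate norm, cut at about 30% in these data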
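Using a no-wash calcium dye in inducible, force-coupled HEK293 Trex cells expressing D2, we tracked fluorescence each second for 180 s after compound, then for 180 s after EC20 dopamine to detect augmented signalling.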
A number is an active result; – = inactive; ? = inconclusive; · = no result given; ! = not confirmed by another sample. Compounds with a hit are over-represented: about 2.4% of the library has one in this group of screens.

SMILES	D2 ag-1	D2 antag	D2 PAM-1	D2 ag-2	D2 PAM-2
Cc1ccc(CN2C(=O)CCSc3ccc(Cl)cc32)cc1	–	–	–	–	–
Oc1cccc(CN2CCCCC2)c1	–	56	–	–	–
CCOc1ccc(S(=O)(=O)N2CCN(C(=O)c3cccn3C)CC2)cc1	–	–	–	–	31.4
O=C(CCCN1CCN(c2ccccc2)CC1)c1ccc(F)cc1	·	·	–	–	·
COc1ccccc1NC(=O)Cn1c(=O)n(-c2ccc(C)cc2)c(=O)c2ccc(C(=O)NCc3ccco3)cc21	–	·	·	·	–
O=C1CCN2C=Nc3cccc4ccc1c2c34	47	–	–	–	–
O=C(NCc1ccccc1)c1onc(CSc2ccccc2)c1C(=O)NCC1CC1	–	38.8	–	–	–
COc1ccc(-n2nc(C(N)=O)c(O)cc2=O)cc1	–	32	–	–	–
COc1cc(-c2nnn(CC(=O)Nc3ccc(OC(F)(F)F)cc3)n2)cc(OC)c1OC	–	·	·	·	–
OC(CNCc1ccccc1)COCc1ccc(Cl)cc1 (stereo unspecified)	–	–	–	–	–
c1ccc(-c2cc3n(c2)CCc2ccccc2-3)cc1	–	33	–	–	–
C=CCOc1ccc(/C=C/C(=O)OCC(=O)NCC2CCCCC2)cc1	–	–	–	–	–
CCN1CCN(C(=O)c2ccc3c(c2)N(Cc2ccccc2)C(=O)c2ccccc2S3=O)CC1 (stereo unspecified)	–	–	–	–	–
Cc1cccc(-n2nnc(-c3nc(-c4cccs4)no3)c2N)c1	·	·	·	·	–
CCN(CC)S(=O)(=O)c1ccc(C(=O)N2CCN(CCN3C(=O)c4cccc5cccc(c45)C3=O)CC2)cc1	–	–	·	·	–
Cc1nc(N)sc1C(=O)N/N=C/c1ccccc1[N+](=O)[O-]	–	33.0	·	·	–
Cc1ccc(C2CC(C(F)(F)F)n3ncc(C(=O)NCc4ccco4)c3N2)cc1 (stereo unspecified)	–	37	–	–	–
C=CCNCCCCOc1c(Cl)cc(C)cc1Br	–	–	–	–	–
CN(C)c1nc(SCC(=O)Nc2ccccc2)nc(N2CCOCC2)n1	–	31.3	–	–	–
Cc1nc2scc(C)n2c(=O)c1S(=O)(=O)N1CCN(c2ccccc2)CC1	–	32	–	–	–
CCOc1ccc(-c2cc(CCCC(=O)NCCc3cc(OC)c(OC)c(OC)c3)no2)cc1	–	·	·	·	–
CCOC(=O)C(=CNc1ccc(OC)cc1[N+](=O)[O-])C(=O)OCC	–	31	–	–	–
Cn1cccc1-c1cc(C(=O)N/N=C/c2ccccc2Cl)[nH]n1	–	87.6	–	–	–
CCCn1c2ccccc2c2nc3ccccc3nc21	–	–	–	–	47
Cc1cccc(C(=O)NNc2ncnc3c2cnn3-c2ccc(C)c(Cl)c2)c1	–	·	·	·	–
SMILES	D2 ag-1	D2 antag	D2 PAM-1	D2 ag-2	D2 PAM-2
COc1ccc(C2=Nn3c(nnc3-c3ccccc3OC)SC2)cc1OC	–	–	–	–	37
CC(C)c1nc(SCC(=O)Nc2ccc(N(C)C)cc2)c2ccccc2n1	–	34	–	–	–
COCCCNC(=O)c1ccc(Cn2c(=O)c3ccccc3n(CC(N)=O)c2=O)cc1	–	·	·	·	–
COc1cccc(C(=O)O/N=C(\N)Cc2ccc(Cl)cc2)c1	–	–	125	?	–
CCc1nnc(NC(=O)c2ccc(S(=O)(=O)N3CCCC(C)C3)cc2)s1 (stereo unspecified)	–	–	–	–	34.8
Cc1cc(C)cc(N2C(=O)C3C4C=CC(C4)C3C2=O)c1 (stereo unspecified)	·	·	–	–	37
O=C(CCNC(=O)c1ccc(Br)cc1)Nc1cccc(S(=O)(=O)N2CCCC2)c1	–	38.1	–	–	–
CCc1ccc(CN(Cc2cn[nH]c2-c2ccc(OC)cc2)C(=O)Nc2cc(Cl)ccc2OC)cc1	–	·	·	·	–
CSC1=NSC2=NC(=O)/C(=C/c3coc4ccccc4c3=O)C(=N)N12	55	–	–	–	–
S=c1nc(-c2ccccc2)n(CCCN2CCOCC2)c2c1CCCC2	–	–	–	–	–
COc1ccc(C(=O)N2CCC(C(=O)N3CCN(c4ccc(OC)cc4)CC3)CC2)cc1	–	–	–	–	–
COc1ccc(-c2onc(C)c2C)cc1S(=O)(=O)N(C)Cc1ccccc1	–	·	·	·	–
Cc1ccc(CN2CC(C(=O)O)CC2=O)cc1 (stereo unspecified)	–	–	–	–	30
